Reference: PubChem BioAssay AID493201 (National Center for Advancing Translational Sciences (NCATS), 2011)
Records with an inconclusive call do not appear. A call without a number means that no potency is given here. Calls of active or inactive are those of the source. The call rests on the fitted dose curve; in most records, active means well fitted activation curve with a large enough effect; inconclusive means small, poorly fitted or top-dose-only effect; inactive means no such curve, though single readings can be large or run the other way.

Assay: qHTS Assay for Identifying a Potential Treatment of Ataxia-Telangiectasia: Secondary assay (no NCS) hit validation;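 further: phosphorylated KAP1 signal as a proxy for ATM-like kinase activity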
Settings: A-T patient fibroblasts, AlphaLISA, no DNA damage added, 90 min; series mostly up to 76.9 µM
Procedure, shortened: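 Without NCS-induced DNA breaks, ATM-like activity scored as phospho-KAP1 AlphaLISA signal (pKAP1/total KAP1 bead pair) in ATM-null F2112 fibroblasts; compound series up to 76.7 uM final, 37C incubation, lysates read on AlphaScreen protocol.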
Potency means the concentration at half of the fitted maximal effect.

Compound | Potency
CCN(CC)CCNC(=O)CCc1c(C)nc2c(c(C)nn2-c2ccc(C)cc2)c1C | inactive
NCC(=O)c1cccc2ccc[n+]([O-])c12 | inactive
CCOC(=O)Cc1csc(NC(=O)CSc2nnc(C(C)C)n2C)n1 | inactive
CCn1nc(C)c(/C=N/NC(=O)Cn2cncn2)c1C | inactive
N#CCN1C(=O)C(=O)N(Cc2cccc(Cl)c2)C1=O | inactive
c1ccc2c(c1)nc(Nc1ccc(N3CCCCC3)cc1)c1nncn12 | inactive
CCN1CCN(CC(=O)Nc2ccc(C(C)=O)cc2)CC1 | 26 µM (active)
O=C(N/N=C/c1cccc2ccccc12)c1cccnc1 | inactive
CN(C)c1ccc2nc3ccc(=[N+](C)C)cc-3sc2c1 | 14.6 µM (active)
Clc1cccc(CN2CCC(Cc3ccccc3)CC2)c1 | inactive
COc1ccc(-c2nn(C)c(=O)[nH]2)cc1 | inactive
S=c1[nH]nc(C2CCCCC2)n1/N=C/c1ccc(Br)cc1 | inactive
COC(=O)c1ccncc1C(=O)Nc1ccc(Oc2ncc(C(F)(F)F)cc2Cl)cc1 | inactive
O=C(CCCC(=O)N1CCCC1)N1CCCC1 | inactive
CCOC(=O)N1CCC(NC(=O)C2CCN(S(=O)(=O)c3cccc4cccnc34)CC2)CC1 | inactive
CCOC(=O)c1[nH]c(COC(=O)c2ccccc2NC(=O)c2ccco2)c(C(=O)OCC)c1C | inactive
